From PubChem BioAssay (NCI)
Where “and” joins values, the source holds several entries; their conditions need not be identical. Equal entries are not always repeated. This is part of a sample that, as a whole, favours compounds with a hit. Of some 83,000 tested, about 20% had one in any assay.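 How to read the values: 0–100, growth inhibition (40 = 60% inhibited); 0, no net growth; -100 to 0, cell death (-40 = 40% of starting cells died; -100 = all dead).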 Calls of active or inactive are those of the source. Rule for the calls: active = growth percent below 10; inactive = the rest.

Legend:
Assay in all cases: NCI-60 one-dose screen, 48 h (100 = growth as untreated, 0 = no growth, -100 = all killed)
Conditions in all cases: 10 µM unless noted
[1] = tested on: NCI-H23 lung
[2] = tested on: NCI-H226 lung
[3] = tested on: HOP-62 NSCLC
[4] = tested on: NCI-H460 lung
[5] = tested on: HOP-92 NSCLC
[6] = tested on: NCI-H522 lung
[7] = tested on: A549/ATCC NSCLC
[8] = tested on: 786-0 renal
[9] = tested on: COLO 205 colon
[10] = tested on: DU-145 prostate
[11] = tested on: K-562 leukemia
[12] = tested on: MALME-3M melanoma
[13] = tested on: MDA-MB-231 breast
[14] = tested on: RXF 393 renal
[15] = tested on: SF-268 CNS
[16] = tested on: SF-295 CNS
[17] = tested on: SF-539 CNS
[18] = tested on: UACC-257 melanoma
[19] = tested on: M14 melanoma
[20] = tested on: NCI-H322M lung

SMILES	growth [1]	growth [2]	growth [3]	growth [4]	growth [5]	growth [6]	growth [7]	growth [8]	growth [9]	growth [10]	growth [11]	growth [12]	growth [13]	growth [14]	growth [15]	growth [16]	growth [17]	growth [18]	growth [19]	growth [20]
COc1cc2c(Nc3ccc(Cl)c(Cl)c3F)ncnc2cc1OCC1C[C@@H]2CN(C)C[C@@H]2C1 (some centres not stated)	-82.2% (active) and 40% (inactive)	-65.1% (active) and 46% (inactive)	-87.2% (active) and 16.6% (inactive)	-79.4% (active) and 21.6% (inactive)	-84.5% (active) and 16.3% (inactive)	-80.7% (active) and -36.8% (active)	-92.8% (active) and 15.8% (inactive)	-91.9% (active) and -22.5% (active)	-84.6% (active) and -25.1% (active)	-83.6% (active) and 25.4% (inactive)	-39.5% (active) and -0.692% (active)	-93.5% (active) and -34.7% (active)	-87.5% (active) and -9.5% (active)	-95.2% (active) and -65.2% (active)	-70.2% (active) and 24% (inactive)	-93.6% (active) and -55.7% (active)	-93.9% (active) and 17.5% (inactive)	-87.8% (active) and -64% (active)	-71.1% (active) and -62.8% (active)	–
CC(=O)Nc1ccc2cc3ccc(NC(C)=O)cc3nc2c1	74.2% (inactive) and 75% (inactive)	71% (inactive) and 69.8% (inactive)	70.9% (inactive) and 67% (inactive)	93.6% (inactive) and 106% (inactive)	60.6% (inactive)	74.3% (inactive) and 77.7% (inactive)	107% (inactive) and 115% (inactive)	63.9% (inactive) and 52.1% (inactive)	93.7% (inactive) and 91.4% (inactive)	64.5% (inactive) and 38.2% (inactive)	66% (inactive) and 98.4% (inactive)	134% (inactive) and 94.6% (inactive)	65% (inactive) and 75.7% (inactive)	82.7% (inactive) and 103% (inactive)	64.2% (inactive) and 57% (inactive)	71.9% (inactive) and 57.9% (inactive)	96.4% (inactive) and 87.4% (inactive)	111% (inactive) and 118% (inactive)	88% (inactive) and 87.8% (inactive)	–
CN1CCN(CCC=C2c3ccccc3Sc3ccc(S(=O)(=O)N(C)C)cc32)CC1	84.4% (inactive) and 91% (inactive)	111% (inactive) and 108% (inactive)	75.9% (inactive) and 83.8% (inactive)	–	29.4% (inactive)	44.2% (inactive) and 58.5% (inactive)	69.3% (inactive) and 79.6% (inactive)	41.6% (inactive) and 58.5% (inactive)	–	88.1% (inactive) and 101% (inactive)	1.04% (active) and -15.5% (active)	-13.1% (active) and 40.5% (inactive)	42.8% (inactive) and 69.3% (inactive)	30.4% (inactive) and 60% (inactive)	–	–	–	-83.1% (active) and -57.7% (active)	-67% (active) and -79.2% (active)	66.9% (inactive) and 77.2% (inactive)
Cc1ccc(-c2noc(CC(=O)c3ccc([N+](=O)[O-])cc3)n2)cc1	95.9% (inactive)	92.9% (inactive)	–	103% (inactive)	101% (inactive)	95.2% (inactive)	94.6% (inactive)	99.6% (inactive)	109% (inactive)	101% (inactive)	89.1% (inactive)	110% (inactive)	104% (inactive)	102% (inactive)	95.6% (inactive)	99% (inactive)	98.2% (inactive)	107% (inactive)	96.5% (inactive)	105% (inactive)
Cc1cc(O)c(C(C)C)cc1S(=O)(=O)O (tested in a mixture with another compound)	87.6% (inactive) and 13% (inactive) and 102% (inactive)	89% (inactive) and 43.4% (inactive) and 93.8% (inactive)	77.5% (inactive) and 33.1% (inactive) and 106% (inactive)	–	89.5% (inactive) and 6.59% (active) and 77.8% (inactive)	88.5% (inactive) and -20.5% (active)	90.1% (inactive) and 8.67% (active) and 102% (inactive)	87.2% (inactive) and 13% (inactive) and 116% (inactive)	124% (inactive) and -63.7% (active) and 103% (inactive)	120% (inactive) and 5.68% (active) and 115% (inactive)	111% (inactive) and 3.5% (active) and 104% (inactive)	99.7% (inactive) and 47.1% (inactive) and 93.1% (inactive)	107% (inactive) and 10.3% (inactive) and 90.1% (inactive)	97.3% (inactive) and 8.53% (active) and 118% (inactive)	101% (inactive) and 22% (inactive) and 109% (inactive)	101% (inactive) and 77.7% (inactive)	93.1% (inactive) and 4.98% (active) and 94.7% (inactive)	92.6% (inactive) and 40.4% (inactive) and 94.9% (inactive)	91.5% (inactive) and -39.1% (active) and 106% (inactive)	90.7% (inactive) and 24.7% (inactive) and 93.4% (inactive)
NC(=S)N/N=C(\c1ccc(Br)cc1)C1CC1	94.2% (inactive) and 87.9% (inactive)	96.7% (inactive) and 87.6% (inactive)	96.4% (inactive) and 87% (inactive)	104% (inactive) and 102% (inactive)	83.2% (inactive) and 92.7% (inactive)	98.9% (inactive)	103% (inactive)	113% (inactive) and 106% (inactive)	98.4% (inactive) and 94.5% (inactive)	96.8% (inactive) and 107% (inactive)	38% (inactive) and 43.1% (inactive)	84.3% (inactive)	67.2% (inactive)	122% (inactive) and 98.1% (inactive)	97.2% (inactive) and 103% (inactive)	93.5% (inactive) and 81.8% (inactive)	99% (inactive) and 100% (inactive)	63.1% (inactive)	88% (inactive) and 84.1% (inactive)	–
CC(=O)Nc1cc(S(=O)(=O)O)cc2cc(S(=O)(=O)O)c(N=Nc3ccccc3)c(O)c12	96.3% (inactive) and 101% (inactive)	99.7% (inactive) and 105% (inactive)	140% (inactive) and 98.6% (inactive)	104% (inactive) and 103% (inactive)	82% (inactive) and 102% (inactive)	112% (inactive) and 82.3% (inactive)	108% (inactive) and 97% (inactive)	106% (inactive) and 103% (inactive)	99.7% (inactive) and 109% (inactive)	118% (inactive) and 114% (inactive)	107% (inactive) and 84.6% (inactive)	110% (inactive) and 99.4% (inactive)	100% (inactive) and 104% (inactive)	107% (inactive) and 113% (inactive)	107% (inactive) and 100% (inactive)	105% (inactive) and 110% (inactive)	105% (inactive)	115% (inactive) and 94.5% (inactive)	103% (inactive) and 97.8% (inactive)	–
c1ccc2cc(C[n+]3ccn(Cc4ccc5ccccc5n4)c3)ccc2c1	-4.2% (active) and 29.2% (inactive)	19.6% (inactive) and 46.4% (inactive)	1.85% (active) and 44.3% (inactive)	11.1% (inactive) and 35.8% (inactive)	-20.1% (active) and -5.22% (active)	-27.4% (active) and 6.58% (active)	37.3% (inactive) and 59.3% (inactive)	30.9% (inactive) and 76.1% (inactive)	-38.3% (active) and -35.3% (active)	21.9% (inactive) and 64.5% (inactive)	14.5% (inactive) and 21.2% (inactive)	-27.2% (active) and 22.9% (inactive)	-2.02% (active) and 23.4% (inactive)	23.5% (inactive) and 45.4% (inactive)	11.9% (inactive) and 41.2% (inactive)	19.7% (inactive) and 60% (inactive)	13.8% (inactive) and 29.3% (inactive)	-25.3% (active) and -8.7% (active)	–	–
